# G9a inh: G9a (human) methyltransferase inhibition; Q96KQ7; G9a H3K9 monomethylation, AlphaScreen, 2 h; Potency, µM (top dose mostly 102 µM), actives largely listed as inhibitors; actives 8.8% (n = 350,000); AID 504332; also: nearly all actives have a fitted effect of over 75% in size
# Target sequence (Q96KQ7 913-1193 limits assumed): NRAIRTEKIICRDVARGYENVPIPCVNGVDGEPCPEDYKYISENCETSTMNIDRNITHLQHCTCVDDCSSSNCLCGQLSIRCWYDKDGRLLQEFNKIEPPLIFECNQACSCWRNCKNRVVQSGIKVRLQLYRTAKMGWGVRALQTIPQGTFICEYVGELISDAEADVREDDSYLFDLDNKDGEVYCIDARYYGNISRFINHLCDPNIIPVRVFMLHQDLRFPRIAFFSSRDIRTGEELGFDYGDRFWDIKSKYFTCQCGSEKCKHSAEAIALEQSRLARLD
#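 Quantitative HTS format: methyltransferase activity on a biotin-tagged H3K9 peptide is measured by AlphaScreen, using a rabbit anti-monomethyl-H3K9 antibody with streptavidin donor and anti-IgG acceptor beads. Final levels are 20 nM enzyme, 500 nM peptide, 20 uM SAM; 2 h RT.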
# BAZ2B inh: blocks human BAZ2B; Potency, µM (titrated, usually from 114 µM), most hits filed as inhibitors; Q9UIF8; AlphaScreen BAZ2B-H3K14Ac peptide displacement; AID 504333; actives 4.4% (n = 360,000); also: nearly all actives have a fitted effect of over 60% in size
#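 AlphaScreen displacement: compounds (up to 110uM) incubated 30 min at room temperature with a preformed 50 nM BAZ2B/50 nM biotinylated H3K14Ac peptide complex in PBS pH 7.4 with Tween-20. Donor and acceptor beads at 10 ug/mL final added, 20 min light-protected before reading.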
# L3MBTL1 inh: blocks human L3MBTL1 | Q9Y468 | AlphaScreen L3MBTL1–H3K9me1 peptide binding | Potency, µM (doses to about 57.1 µM), usual class: inhibitors | actives 0.66% (n = 230,000) | AID 485360; also: nearly all actives have a fitted effect of over 60% in size
#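 AlphaScreen assay: L3MBTL1 (50 nM final) was preincubated 30 min at room temperature with biotinylated H3(1-15)K9me1 peptide (75 nM final), then 30 min with library compounds; streptavidin donor and nickel chelate acceptor beads (10 ug/mL final) added, 30 min dark.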
# HP1b chromo inh: inhibitors of HP1-beta chromodomain binding to methylated histone tails. P83916. AlphaScreen HP1-beta / biotin-H3K9me3 peptide binding. Potency, µM (doses to about 114 µM), actives largely listed as inhibitors. actives 0.56% (n = 390,000); also: nearly all actives have a fitted effect of over 70% in size
# Target sequence (P83916 whole entry, looked up): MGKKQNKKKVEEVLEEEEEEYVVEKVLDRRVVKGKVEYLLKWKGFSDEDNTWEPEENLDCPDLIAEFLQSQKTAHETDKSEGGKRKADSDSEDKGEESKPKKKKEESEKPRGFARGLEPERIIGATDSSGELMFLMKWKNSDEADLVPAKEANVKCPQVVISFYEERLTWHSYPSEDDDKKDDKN
#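 Compound inhibition of the preformed complex between 50 nM HP1-beta and 50 nM biotinylated H3K9me3 peptide was read by AlphaScreen. Buffer was PBS pH 7.4 with 0.01% Tween-20. Incubations ran 30 min at room temperature, with 10 ug/mL donor/acceptor beads.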
# JMJD2A Tudor: inhibitors of human JMJD2A Tudor domain | Potency, µM (titrated, usually from 114 µM), usual class: inhibitors | AlphaScreen JMJD2A-Tudor / H3K4me3 peptide binding | actives 4.4% (n = 390,000); also: nearly all actives have a fitted effect of over 50% in size
# A number is an active result; – = inactive; ? = inconclusive; · = no result shown; [ ] = dose if it differs, or a comment. Hits are enriched below; roughly 11% of the tested compounds scored in any of these assays. Calls follow the shape of the dose curve; as a rule, active = well fitted inhibition curve with a large enough effect; inconclusive = small, poorly fitted or top-dose-only effect; inactive = no such curve, though single readings can be large or run the other way.
SMILES,G9a inh,BAZ2B inh,L3MBTL1 inh,HP1b chromo inh,JMJD2A Tudor
CCOCCCN1C(=O)CN(C2CCCCCC2)C(=O)C1c1ccc(OC(C)C)c(OC)c1 (stereo unspecified),–,–,·,–,–
Clc1ccc2c(c1)C(N1CCNCC1)Cc1ccccc1S2 (stereo unspecified),?,–,–,–,?
Cc1sc2ccccc2[n+]1CC(=O)c1ccccc1,10µM,?,–,–,?
COc1ccccc1CN1CC[C@@]2(CCCN(C(=O)c3cccn3C)C2)C1,–[12.7 µM],·,·,·,·
CCn1c(=O)c2c(n3c(=S)[nH]nc13)-c1ccccc1CC21CCCCC1,1.58µM,–,·,–,17.8µM
O=C(NC(Cc1ccccc1)C(=O)O)c1cccnc1Cl (stereo unspecified),–,–,·,–,–
N#Cc1nc(Nc2ccccc2)nc(NC2CCCCC2)n1,·,·,·,·,–
CCN(CC)S(=O)(=O)c1ccc2c(c1)nc(SCc1nc3ccsc3c(=O)[nH]1)n2CC,35µM,–,–,–,–
CC(C)c1cnc2c(c1SCc1cccc(F)c1)c(=O)n(C)c(=O)n2C,–,–,·,–,–
O=C(NC(=S)Nc1cccc(S(=O)(=O)NC2=NCCC2)c1)c1cc(-c2ccco2)nc2ccccc12,39.8µM,?,?,?,–
Cc1ccc2c(c1)c1c(c(=O)n(-c3ccccc3)c(=O)n1CC(=O)N1CCCC1)n2C,–,–,·,–,–
Cc1cc(C)nc(SCC(=O)c2ccc([N+](=O)[O-])cc2)n1,?,–,–,–,79µM
COCCn1c(C)nnc1SCC(=O)NNC(=O)c1ccc(Cl)cc1,50µM,–,·,–,–
Cc1ccc(S(=O)(=O)N2CCCC2)cc1C(=O)NCCN1CCOCC1,79µM,?,·,–,–
CCc1ccc(/C([O-])=C(/C(=S)NCCN2CCOCC2)[n+]2ccccc2)cc1,25µM,–,·,–,–
COc1ccccc1C=NN1CCCCCC1,·,·,·,?,45µM
CC(C)CC(C(=O)NCC1CCN(Cc2ccc(F)cc2)CC1)N1Cc2ccccc2C1=O (stereo unspecified),–,–,·,–,–
FC(F)(F)c1ccccc1-c1ccc2ncnc(NC3CC3)c2c1,–[0.501 µM],·,·,·,·
CCOc1ccc(N=c2scc(-c3ccc(OC)cc3)n2CCO)cc1,2.8µM,?,?,–,?
COc1cccc(NC(=O)CSc2nnc3[nH]c(=O)cc(-c4ccccc4)n23)c1,?,–,·,–,–
CCCCn1c(SCc2ccccc2C#N)nc2c(sc3ccccc32)c1=O,–,–,·,–,–
O=C(CCn1c(=O)c2ccccc2n(CC(=O)Nc2ccc(F)cc2)c1=O)NCCc1ccccc1,–,–,·,–,–
CC(=O)Nc1cccc(NC(=O)Cc2csc(COc3cccc(C)c3)n2)c1,–,–,·,–,–
COc1ccccc1NS(=O)(=O)c1ccc(C(=O)OCC(=O)NCc2ccco2)cc1,50µM,50µM,?,–,–
Cc1ccc(NC(=O)CN(C)CC(=O)Nc2ccc(F)c(Cl)c2)cc1,31.6µM,50.1µM,?,?,14.1µM
SMILES,G9a inh,BAZ2B inh,L3MBTL1 inh,HP1b chromo inh,JMJD2A Tudor
Cc1cc2c(c(=O)n1CCCn1ccnc1)C(c1ccco1)C(C#N)=C(N)O2 (stereo unspecified),?,–,–,–,–
O=c1ncn(-c2ccccc2C(F)(F)F)c2ncccc12,–,–,–,–,–
CCCC[C@]12Cc3cc(C#N)ccc3C(O1)c1c(c3cc(F)ccc3oc1=O)O2,·,–[22.9 µM],·,·,·
CCOC(=O)N1CCN(C(=S)NC(=O)c2ccc(F)cc2)CC1,28µM,?,–,–,–
COc1ccc(CNC(=O)CCC2N=C3c4ccccc4N=C(SCC(=O)NCCc4ccc(OC)c(OC)c4)N3C2=O)cc1 (stereo unspecified),–,–,·,–,–
COc1cccc(-c2nn3c(-c4ccccn4)nnc3s2)c1,–,–,?,–,79µM
COc1ccccc1CNc1ncnc2ccc(-c3ccccc3OC)cc12,–[0.501 µM],·,·,·,·
CCOCCCn1c(=N)c(C(N)=S)cc2c(=O)n3cccc(C)c3nc21,?,?,–,–,79µM
O=C(Nc1cccc([N+](=O)[O-])c1)c1cnccn1,–,50µM,–,–,?
CCN(CC)c1ccc(NC(=O)CSc2nnc(N)s2)cc1C,56µM,–,·,–,–
CCCc1c(O)nc(SC2CC(=O)N(c3ccc(C)c(Cl)c3)C2=O)[nH]c1=O (stereo unspecified),·,·,·,·,–
CC(C)(C)NC(=O)C(c1ccncc1)N(Cc1ccco1)C(=O)c1ccc(-c2ccccc2)[nH]1 (stereo unspecified),22.4µM,?,–,?,50.1µM
N#C/C(=N\Nc1ccccc1)C(N)=S,1.6µM,?,–,–,22µM
COc1cccc(NC(=O)Cn2c(=O)n(Cc3nc(-c4ccccc4)no3)c(=O)c3ccccc32)c1,–,–,·,–,–
COc1ccc(Cl)cc1Nc1sc(C(=O)c2ccccc2)c(N)c1C(=O)Nc1ccccc1,15.8µM,?,·,?,?
COc1cc(/C=N/Nc2ccc(Cl)nn2)cc(OC)c1O,15.8µM,–,·,?,–
Oc1ccccc1CNc1ccc2c(c1)OCCO2,?,?,–,–,–
CCOC(=O)N1CCN(Cc2nc3cc(NC(=O)C(C)C)ccc3n2C(C)C)CC1,–,–,·,–,–
Clc1ccc(N=c2ssnc2Cl)cc1,1.6µM,40µM,–,?,50µM
Cc1ccc(NS(=O)(=O)c2cc(NC(=O)c3ccc4c(c3)NC(=O)CS4)ccc2C)c(C)c1,7.9µM,–,–,?,?
COC(=O)Cn1c2ccc(F)cc2c2nc(C)sc21,45µM,–,–,–,–
COc1ccc(CNC(=O)COC(=O)/C=C/c2cccc(Cl)c2)cc1,·,·,–,–,–
COc1cc2c(cc1OC)C1=C(C#N)CCC(=NC(=O)c3ccc(Cl)cc3)N1CC2,–,–,–,–,–
Cc1ccccc1C(=O)Nc1nnc(-c2ccco2)o1,–,50.1µM,–,–,50.1µM
COC(CNC(=O)C1CCN(S(=O)(=O)c2ccc3nc4c(c(C(=O)O)c3c2)CC(C)CC4)CC1)OC (stereo unspecified),31.6µM,?,·,–,–
SMILES,G9a inh,BAZ2B inh,L3MBTL1 inh,HP1b chromo inh,JMJD2A Tudor
CC12CC3CC(C)(C1)CC(C(=O)N1CCN(C(=O)c4ccco4)CC1)(C3)C2,?,–,·,–,–
Cc1ccc(C2=NS(=O)(=O)N(C)C(C(=O)Nc3ccc(F)cc3F)=C2)cc1,70.8µM,–,–,–,?
Cc1nn(-c2ccccc2)c2sc(C(=O)Nc3cccc(Br)c3)cc12,–,–,·,–,–
CCOc1cc(Br)c(C2C(C(=O)OC)=C(C)NC3=C2C(=O)c2ccccc23)cc1OCC (stereo unspecified),18µM,32µM,·,–,–
CN(C1CCCCC1)S(=O)(=O)c1ccc(F)c(C(=O)Nc2ccc(C(F)(F)F)cc2)c1,–,–,·,–,–
O=C1c2ccccc2C(=O)C1c1ccc(O)cc1,–,–,·,–,–
Cc1cc(C)c(C(=O)COC(=O)c2cc([N+](=O)[O-])ccc2N2CCOCC2)cc1C,16µM,–,–,–,–
COc1ccc(CCNC(=O)Cn2cc(S(=O)(=O)Cc3cccc(Cl)c3)c3ccccc32)cc1OC,–,–,·,–,–
CCOc1ccc(CNC(=O)c2ccccc2NC(=O)C2=CSCCO2)cc1,–,–,·,–,32µM
CCCCc1c(O)nc(SCCC(=O)O)[nH]c1=O,–[12.7 µM],–,·,·,·

# High-throughput results (PubChem)
